Compounds with a hit are over-represented: about 4.6% of the library has one in this group of screens.
D1 antag: antagonists of human D1 dopamine receptor; 360,000 tested, 3.2% active; activity change, negative = inhibition, % at 10 µM; P21728; AID 504652; HEK293 TREx D1 cells, calcium flux, dopamine EC80; hits give low values; in the data active means activity change below about -30%
Target sequence (P21728 whole entry, looked up): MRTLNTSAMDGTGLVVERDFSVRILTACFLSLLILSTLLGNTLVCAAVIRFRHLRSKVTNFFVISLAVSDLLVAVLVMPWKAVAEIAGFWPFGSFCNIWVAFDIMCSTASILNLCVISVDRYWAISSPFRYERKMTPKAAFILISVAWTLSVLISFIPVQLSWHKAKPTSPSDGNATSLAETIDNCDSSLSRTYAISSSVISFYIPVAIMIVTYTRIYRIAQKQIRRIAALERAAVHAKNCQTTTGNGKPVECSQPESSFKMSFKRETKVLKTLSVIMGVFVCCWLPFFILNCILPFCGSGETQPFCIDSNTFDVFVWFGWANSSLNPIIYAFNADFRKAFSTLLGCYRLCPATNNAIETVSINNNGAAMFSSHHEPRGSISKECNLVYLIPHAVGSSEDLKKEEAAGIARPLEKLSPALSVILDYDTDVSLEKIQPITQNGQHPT
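Inducible Hek293 Trex D1 cells (tetracycline, overnight, 30 C). Calcium dye 30–90 min RT. Antagonist mode: EC80 dopamine added after 180 s compound read.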
TRHR ag: TRH receptor (human) agonism | 360,000 tested, 0.18% active | AID 493084 | P34981 | TRHR cells, calcium flux fluo-8, FDSS agonist mode | activation, % at 2 µM
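Fluo-8-loaded TRHR cells; 10 s baseline, compound added, kinetic Ca2+ fluorescence read 1/s, agonist mode.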
D1 agonist: agonists of human D1 dopamine receptor | P21728 | HEK293 T-REx D1 cells, calcium flux, agonist mode | activation, % at 2 µM | 360,000 tested, 1% active
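Inducible HEK293 T-REx D1 cells, force-coupled to calcium signalling, were plated at 4000 cells/well with tetracycline and held overnight at 30 C. After no-wash calcium dye loading, compound-evoked calcium rise over 180 s flagged agonists.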
TRHR enhancer: allosterically enhances the human TRH receptor. P34981. TRHR cells, fluo-8 calcium fluorescence, EC20 TRH enhancement. enhancement, % at 2 µM. 360,000 tested, 0.66% active; in the data active means enhancement above about 30%
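TRHR-expressing cells loaded with fluo-8 calcium dye were read kinetically (ex 480/em 530) during compound addition, then stimulated with an EC20 of TRH (10 nM final). Enhancement of the Gq-mediated intracellular calcium response was scored.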
D1 potentiator: potentiators of human D1 dopamine receptor; P21728; HEK293 TREx D1 cells, calcium flux, dopamine EC20 potentiation; potentiation, % at 10 µM; 360,000 tested, 0.036% active; AID 504651; in the data active means potentiation above about 30%
Of the large screens only hits and unclear results are named; the others gave an inactive call; ! = a repeat was not active. Unless noted, no stated cut-off is given here; in the data, active means activation above about 30%; inactive means the rest.

Cc1cccc(NC(=O)c2cc(S(=O)(=O)N3CCc4ccccc43)ccc2F)c1C	none
CSc1ccc(/C=C/C(=O)c2ccc(NC(C)=O)cc2)cc1	none
CN=c1scc(-c2cccs2)n1/N=C/c1ccc(O)c(O)c1O	D1 antag -89.3
Cc1nc(N2CCCC2)ncc1C(=O)Nc1ccc(F)cc1F	none
CCCCc1nnc(SCc2cc(=O)c3cc(C(=O)OCC)ccc3[nH]2)n1C	none
Cc1ccc(S(=O)(=O)c2nnn3c2nc(N2CCN(c4ccccc4F)CC2)c2ccccc23)cc1C	none
CCOc1ccc(-c2c(C(=O)N/N=C/c3ccco3)nnn2-c2nonc2N)cc1	none
Cc1ccc(S(=O)(=O)c2c(N)n(CCN3CCOCC3)c3nc4ccccc4nc23)cc1C	none
Nc1nnc(SCC(=O)Nc2ccc(N3CCOCC3)c(Cl)c2)s1	D1 antag -37
Cc1ccc(/C=C/c2onc(C)c2S(=O)(=O)N2CCC(C(=O)NCc3ccc(OC(C)C)cc3)CC2)cc1	none
CCCC(C(=O)Nc1ccc(S(=O)(=O)N2CCOCC2)cc1)c1ccccc1 (centres undefined)	D1 agonist 37.1
COc1ccc(NC(=O)CCSc2nc(-c3ccco3)cc(C(F)(F)F)n2)cc1	none
CC(C)n1c(S(=O)(=O)O)nc2ccccc21	D1 antag -34
O=C(Cn1nc(-c2ccc(Cl)cc2)ccc1=O)N1CCN(c2ccccc2)CC1	TRHR enhancer 32
COc1ccc(-n2ncc(C(=O)NCCc3ccsc3)c2C2CCN(C(=O)OC(C)(C)C)CC2)cc1	none
Cc1ccsc1/C=N/NC(=O)c1cc(-c2ccncc2)nc2ccccc12	TRHR enhancer 35.9
CCCOc1ccc(-c2nonc2NC(=O)c2oc3ccc(Cl)cc3c2C)cc1OCCC	none
COCC(C)NC(=O)CCc1nnc(C2(c3ccc(Cl)cc3)CCC2)o1 (centres undefined)	D1 antag -51.4
Cn1nc(C(=O)NC2CCCC2)c2ccccc2c1=O	none
Cc1ccccc1OCC(=O)Nc1nnc(S(=O)(=O)N2CCCCCC2)s1	none
O=C(Nc1ccn(Cc2ccccc2F)n1)c1ccc(COc2ccc(Br)cc2)cc1	D1 antag -54, D1 agonist 52
CCOC(=O)c1cccc(NC(=O)CSc2ncc3c(n2)-c2ccc(Cl)cc2N(Cc2ccccc2)S3(=O)=O)c1	D1 antag -75
O=C1CCCC2=C1C(c1ccco1)Nc1ccc3ccccc3c12 (centres undefined)	D1 antag -36
CCCOc1ccc(Oc2ccc(S(=O)(=O)N3CCN(C)CC3)cn2)cc1	D1 antag -37.5
Cn1c(Cn2c(=O)sc3ccccc32)nnc1SCC(=O)NCc1ccco1	none
CCc1ccc2oc(C(=O)NCc3ccncc3)c(C)c2c1	none
Cc1c(C)n(Cc2ccccc2)c2ccc(C(=O)OCCN(C)C)cc12	D1 agonist 57
CN(C)S(=O)(=O)c1ccc2c(c1)nnn2CCNC(=O)Nc1ccc(Br)cc1	none
O=C(N/N=C/c1cccs1)C(=O)Nc1cccc(Cl)c1	D1 antag -66
Cc1ccc(NC(=O)CCNS(=O)(=O)c2ccccc2F)cc1S(=O)(=O)N1CCOCC1	D1 antag -59
CCCCCC/C(=N/O)c1ccccn1	D1 antag -37.1
Cc1cc(C)c(NC(=O)CCn2c(=O)c3cccn3c3ccccc32)c(C)c1	D1 antag -49.3
Cc1nnc(SC(C)C(=O)Nc2ccc(S(=O)(=O)N3CCCCC3)cc2)s1 (centres undefined)	none
COc1cccc(Nc2nc3cc(C)ccc3nc2NS(=O)(=O)c2ccc(Cl)cc2)c1	D1 antag -50.1, D1 agonist 57.8
COc1ccc(-c2nc3ccccc3s2)cc1NC(=O)c1ccccc1OC	TRHR enhancer 34.2
Cc1c(-c2ccccc2)c(=O)oc2c(CN3CCN(C)CC3)c(O)ccc12	none
Cc1csc(NC(=O)c2ccc(COc3ccccc3)o2)n1	D1 antag -35.3, TRHR enhancer 30.4
CCS(=O)(=O)N1CCC2(CC1)OC(=O)C(C)=C2C(=O)NCc1ccc(OC)c(OC)c1	none
Nc1ccc(C23CC4CC(CC(CO)(C4)C2)C3)cc1	none
O=c1cc(-c2ccccc2)nc2c(-c3ccccc3)c(C(F)(F)F)[nH]n12	D1 antag -31
Cn1c(=O)n(Cc2ccc(Cl)cc2)c2ccccc21	D1 antag -33.1
N#CC1=C2SCN(C3CCCCC3)CN2C(=O)CC1c1ccc(F)cc1 (centres undefined)	none
NS(=O)(=O)c1ccc(NC(=S)N2CCN(c3cccc(Cl)c3)CC2)cc1	none
CCCN(Cc1nnc(-c2ccccc2Cl)o1)C(=O)c1cc2ccccc2o1	D1 antag -31.2
Cc1cccc(N(C)S(=O)(=O)c2ccc(-c3cc(C)no3)s2)c1	D1 agonist 33!
Cc1nnc(N2C(=O)c3oc4ccccc4c(=O)c3C2c2ccc(F)cc2)s1 (centres undefined)	none
NS(=O)(=O)c1ccc(NC(=S)N2CCN(c3ccccc3Cl)CC2)cc1	D1 antag -40
CCCCN(CC)CCNc1c(NC2CCN(C(=O)OCC)CC2)c(=O)c1=O	D1 antag -63 (no result: D1 potentiator)
O=C(CSc1nnc(CNc2ccc(Cl)cc2)n1Cc1ccccc1)NCc1ccco1	D1 antag -32
O=C1CC(=C(c2ccccc2)c2ccccc2)C(=O)N1CCCCN1CCN(c2ccccc2)CC1	D1 antag -56.8
O=C(Cn1cc(S(=O)(=O)Cc2ccc(F)cc2)c2ccccc21)NCCc1ccccc1	none
COc1cccc(CN2CCNC(=O)C2CC(=O)NCCn2ccc3ccccc32)c1OC (centres undefined)	D1 antag -85.2
CC(=O)c1ccc(NC(=O)C[n+]2ccccc2)cc1	D1 antag -31
Cc1ccc(N2CCN(C(=O)c3nn(C)c4c3CSc3ccccc3-4)CC2C)cc1 (centres undefined)	none
CC1CCCN(CCOCCOc2ccc(Cl)cc2Br)C1 (centres undefined)	none
O=C(Nc1ccc(Oc2cccnc2)cc1)c1ccc([N+](=O)[O-])cc1	D1 antag -31.0, D1 agonist 36.7
CCOc1ccc(C(=O)N2CC(=O)Nc3ccc(C)cc3C2c2ccc(F)cc2)cc1OCC (centres undefined)	none
COc1cc2c3nnc(-c4ccc(F)cc4)c-3cn(Cc3ccccc3F)c2cc1OC	D1 antag -53
CCc1ccc(CN2C(=O)c3ccccc3C2C(=O)NC2CCCCCC2)cc1 (centres undefined)	none
COc1ccc(N/C=C/c2nc(SC)nnc2C)cc1	none
COc1ccc(Nc2sc(C(=O)c3ccccc3)c(N)c2C(=O)Nc2cc(C)ccc2C)c(OC)c1	D1 agonist 47
Cc1cccc(CSc2nc(-c3cccc(C)c3)nc3c2Cc2c(CO)cnc(C)c2O3)c1	none
Cc1ccc(OCc2n[nH]c(=S)n2-c2ccccc2)cc1C	none
COC(=O)CSc1ncc2c(n1)-c1ccccc1N(Cc1ccccc1C)S2(=O)=O	none
CCC(=O)NC(c1ccco1)c1cc([N+](=O)[O-])c2cccnc2c1O (centres undefined)	none
CC(=O)Nc1ccc(OCC(O)Cn2cccn2)cc1 (centres undefined)	D1 antag -35
Oc1ccc(/C=C/c2ccc3ccccc3n2)cc1	none
CCN(C(=O)Cc1c(C(=O)O)c(C)cn1C)c1cccc(Cl)c1	none
CC(NC(=O)C1CCC(CNS(=O)(=O)c2ccccc2)CC1)c1ccccc1 (centres undefined)	D1 antag -41
COc1cccc(NC(=O)COC(=O)Cn2c(C)csc2=O)c1	D1 antag -93.8 (no result: D1 potentiator)
CN1CCN(CCCNC(=O)c2cnn(-c3ccccc3)c2C2CCN(C(=O)OC(C)(C)C)CC2)CC1	none

Compound activity deposited in PubChem BioAssay by National Center for Advancing Translational Sciences (NCATS).
